Rows were chosen to be rich in hits. Some 19% of all compounds tested hit in one or more screens of this group.
uPA generation = cell surface uPA generation inhibition; cell surface uPA generation assay, qHTS; Potency, µM (highest dose often 38.3 µM), hits mostly inhibitors; hit rate 0.31% among 330,000; AID 540303; active = well fitted inhibition curve with a large enough effect; inconclusive = small, poorly fitted or top-dose-only effect; inactive = no such curve, though single readings can be large or run the other way; tested in mouse RAW 264.7 cells; note: nearly all actives have a fitted effect of over 55% in size
HT1080 IDH1KD tx = kills HT-1080 cells with IDH1 knockdown; Potency, µM (highest dose often 46.1 µM), hits mostly cytotoxic; HT-1080 IDH1 knockdown viability, ATP luminescence, 48 h; hit rate 2% among 360,000
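Cytotoxicity counter-line: IDH1KD HT-1080, 48 h, CellTiter-Glo. Curves classed by r2, magnitude and activity.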
TDP1 cell noCPT = qHTS for Inhibitors of human tyrosyl-DNA phosphodiesterase 1 (TDP1): qHTS in cells in absence of CPT | hit rate 15% among 420,000 | Potency, µM (doses to about 46.2 µM), most hits filed as inhibitors | AID 686978, 2013 | DT40 Tdp1-/- hTDP1 cells, no CPT, ATP luminescence, 48 h; note: nearly all actives have a fitted effect of over 55% in size
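Stably hTDP1-transfected Tdp1-null chicken DT40 cells were treated with library compounds minus camptothecin and grown for at least 48 hr at 37 °C, after which cellular ATP was quantified by luminescence.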
IL-1B inflam inh = inhibitors of inflammasome signaling (IL-1 beta secretion); THP-1 LPS/ATP IL-1B secretion, AlphaLISA, 16 h; stronger effect = lower value; activity change, % at 57.5 µM; hit rate 4.7% among 360,000; in the data active = activity change below about -50%; inconclusive = mostly about -30% to -49%
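Secreted IL-1B measured by AlphaLISA bead assay after 16 h compound exposure of THP-1 cells; compounds (final up to 57.5 uM) added 1 h before LPS (250 ng/mL) and ATP (1.25 mM) stimulation; lower signal means less secretion.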
TDP1 cell CPT = DT40-hTDP1 cell growth loss with CPT | chicken DT40 Tdp1-/-;hTDP1 cells + 20 nM CPT, ATP luminescence, 48 h | Potency, µM (top dose mostly 46.2 µM), most hits filed as inhibitors | hit rate 12% among 420,000 | AID 686979; note: nearly all actives have a fitted effect of over 55% in size
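Cell growth measured by CellTiter-Glo luminescence after a minimum 48 h, 37 C compound exposure with 20 nM CPT in Tdp1-knockout DT40 cells stably expressing hTDP1, seeded 400/well; qHTS titration format.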
HT1080-NT tox = kills 2HG-producing HT-1080-NT fibrosarcoma cells. HT-1080-NT fibrosarcoma viability, CellTiter-Glo ATP luminescence, 48 h. Potency, µM (top dose mostly 46.1 µM), most hits filed as cytotoxic. hit rate 1.6% among 360,000. AID 686970;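 note: NT is the 2HG producing partner of a matched IDH1 knockdown line; nearly all actives have a fitted effect of over 55% in size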
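Toxicity toward the 2HG-producing NT line was scored as %Activity, normalised to DMSO and no-cell wells, from CellTiter-Glo luminescence after 48 hours' treatment.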
Of the large screens only hits and unclear results are named; the others gave an inactive call. Unless noted, calls come from the whole dose curve; as a rule, active = well fitted curve in the direction sought with a large enough effect; inconclusive = small, poorly fitted or top-dose-only effect, or another doubt; inactive = no such curve, though single readings can be large; an effect the other way counts as inactive or inconclusive.

CCCn1c(SCC(=O)c2c(C)[nH]c(C)c2C(=O)OCC)nc2ccccc21	TDP1 cell noCPT inconclusive, TDP1 cell CPT 16µM
CC1CCCC(NC(=O)CCC(=O)N2CCOc3ccccc32)C1C (configuration not stated)	TDP1 cell noCPT inconclusive, TDP1 cell CPT inconclusive
O=C(NCC1(c2ccccc2)CCCC1)c1ccccc1	TDP1 cell noCPT 12µM, TDP1 cell CPT 15µM
C=C1CCC[C@]2(C)C[C@H]3OC(=O)C(CNCC(C)C)[C@H]3CC12 (some centres not stated)	uPA generation inconclusive, HT1080 IDH1KD tx inconclusive, TDP1 cell noCPT 16.4µM, IL-1B inflam inh -69.1, TDP1 cell CPT inconclusive, HT1080-NT tox inconclusive
CC(C(=O)Nc1nccs1)c1ccc([N+](=O)[O-])cc1 (configuration not stated)	none
C#CCNC(=O)C1=C[C@H](c2csc3ccccc23)C[C@H](OCCCCO)O1	TDP1 cell noCPT inconclusive, TDP1 cell CPT inconclusive
Cc1ccc(N=Cc2c(O)c3ccccc3n(C)c2=O)cc1	none
COC(=O)c1ccc(C(=O)N2CCCC(Nc3ccc(C(C)C)cc3)C2)cc1 (configuration not stated)	none
COc1cccc(Cn2c(=O)c(-c3cccs3)nc3cnc(N4CCN(C)CC4)nc32)c1	none (no result: uPA generation, HT1080 IDH1KD tx, IL-1B inflam inh, HT1080-NT tox)
O=C(N/N=C/c1ccc(O)c(O)c1)N/N=C/c1ccc(O)c(O)c1	TDP1 cell noCPT inconclusive
Cc1c(C(=O)Oc2ccc(Br)cc2)sc2ncn(Cc3ccccc3F)c(=O)c12	none (no result: uPA generation, HT1080 IDH1KD tx, IL-1B inflam inh, HT1080-NT tox)
Cc1ccc(-c2nc3ccc(C)cn3c2Cc2cccc(Cl)c2)cc1	HT1080 IDH1KD tx inconclusive, TDP1 cell noCPT inconclusive, TDP1 cell CPT inconclusive, HT1080-NT tox inconclusive (no result: uPA generation)
CCOC(=O)N1CCN=C1SCc1ccc(C(F)(F)F)cc1	TDP1 cell noCPT inconclusive, IL-1B inflam inh -82
Cc1ccc(OCC(=O)NNC(=S)NC(=O)C(C)(C)C)c(Br)c1	HT1080 IDH1KD tx inconclusive, TDP1 cell noCPT 18µM, TDP1 cell CPT inconclusive, HT1080-NT tox inconclusive
CCc1nc2ccc(C(=O)NCCOc3ccc(OC)cc3)cn2c1N(CCC(C)C)CCN(C)C	HT1080 IDH1KD tx 21µM, IL-1B inflam inh -64, HT1080-NT tox inconclusive (no result: uPA generation)
COc1ccccc1N1CCN(C(=O)CCCN2C(=O)c3cccc4cccc(c34)C2=O)CC1	TDP1 cell noCPT 29µM, IL-1B inflam inh inconclusive, TDP1 cell CPT 16µM
O=C(O)/C=C/c1ccc2ccccc2c1	none (no result: uPA generation, HT1080 IDH1KD tx, IL-1B inflam inh, HT1080-NT tox)
Cc1ccc([N+](=O)[O-])cc1NC(=O)c1ccccc1	none
Cc1cc(C)c2c(n1)nn1c(C)c(CCC(=O)Nc3cccc(C)c3C)c(C)nc21	TDP1 cell noCPT 7.3µM, TDP1 cell CPT 7.3µM (no result: uPA generation, HT1080 IDH1KD tx, IL-1B inflam inh, HT1080-NT tox)
CC(C)CNC(=O)COC(=O)c1c2c(nc3ccccc13)/C(=C/c1cccs1)CC2	HT1080 IDH1KD tx inconclusive, TDP1 cell noCPT 26µM, TDP1 cell CPT inconclusive
COc1ccc(-c2csc(NC(=O)CN3C(=O)C4CC=CCC4C3=O)n2)cc1 (configuration not stated)	uPA generation inconclusive, TDP1 cell noCPT inconclusive, TDP1 cell CPT inconclusive
CCOC(=O)C1=CC[C@@H](c2ccccc2)N(S(=O)(=O)c2ccc(C)cc2)[C@H]1c1ccc(C#N)cc1	TDP1 cell noCPT 9.2µM, TDP1 cell CPT 12µM (no result: uPA generation)
NCC1OC(n2cnc3c(N)ncnc32)CC1O (configuration not stated)	none
Cc1nc(-c2ccc(S(=O)(=O)N3CCN(c4ccccc4)CC3)cc2)co1	TDP1 cell noCPT inconclusive
O=C(c1cc(COc2ccc(F)cc2F)on1)N1C[C@H]2CC[C@H]1C2	TDP1 cell noCPT inconclusive, TDP1 cell CPT inconclusive
O=C(Nc1cccc(NC(=O)c2ccccc2Cl)c1)c1ccc(F)cc1	TDP1 cell noCPT inconclusive, TDP1 cell CPT inconclusive
COc1cc(Cl)c(C)cc1NC(=O)CSc1cc(-c2ccccc2)nc(C)n1	none (no result: uPA generation, HT1080 IDH1KD tx, IL-1B inflam inh, HT1080-NT tox)
O=C(NCc1ccccc1Cl)c1nnc(CS(=O)(=O)c2ccccc2)o1	none
Cc1ccc(NC(=O)COc2ncnc3sccc23)cc1S(=O)(=O)N(C)C	none
Nc1ccc(-c2nc3cc(N)ccc3o2)cc1	uPA generation inconclusive, IL-1B inflam inh -53.5
CC1C(=O)N(Cc2cn(CCC3OCCCO3)nn2)CCS(=O)(=O)N1Cc1ccc(-c2ccc(F)cc2)cc1 (configuration not stated)	TDP1 cell noCPT 18µM, TDP1 cell CPT 12µM (no result: uPA generation)
C=C1CCC[C@]2(C)C[C@H]3OC(=O)C(CN4CC(C)OC(C)C4)[C@H]3C[C@@H]12 (some centres not stated)	uPA generation inconclusive, HT1080 IDH1KD tx inconclusive, TDP1 cell noCPT inconclusive, IL-1B inflam inh -71.4, TDP1 cell CPT inconclusive, HT1080-NT tox inconclusive
CCC(=O)Nc1ccc(CC)cc1-c1nc2ccccc2n(CC(=O)Nc2cccc(Cl)c2)c1=O	TDP1 cell noCPT inconclusive, TDP1 cell CPT 20.6µM (no result: uPA generation, HT1080 IDH1KD tx, IL-1B inflam inh, HT1080-NT tox)
O=C(Nc1cccc2ccccc12)N1CCN(Cc2ccccc2)CC1	none
CNC(=O)c1ccsc1NC(=O)c1coc2ccccc2c1=O	TDP1 cell noCPT 18µM, TDP1 cell CPT inconclusive
O=C(NC1CCCCC1)C(c1ccccc1)N(C(=O)c1csnn1)C1CC1 (configuration not stated)	none
CS(=O)(=O)N1CCc2cc(-c3csc(NC(=O)C(c4ccccc4)c4ccccc4)n3)ccc21	TDP1 cell noCPT inconclusive, TDP1 cell CPT 11.6µM, HT1080-NT tox inconclusive
CCN1C(=O)[C@H]2[C@@H](c3ccc(C)cc3)N[C@]3(CCCN(Cc4ccco4)C3=O)[C@H]2C1=O	TDP1 cell noCPT inconclusive (no result: uPA generation)
O=C(c1cc(-c2cccc(Br)c2)nc2ccccc12)N1CCCC1	TDP1 cell CPT inconclusive
CCC(CO)Oc1cc(NC(=O)c2ccccc2[N+](=O)[O-])c2ncn(C(C)C)c2c1 (configuration not stated)	TDP1 cell noCPT inconclusive, TDP1 cell CPT 16µM
CSC1=Nc2sc3c(c2C2=NCCN12)CC(C)(C)OC3	TDP1 cell noCPT inconclusive, TDP1 cell CPT inconclusive
CN(C)CCNc1ncnc2c1ncn2[C@H]1CN(Cc2ccc(-c3ccccc3)cc2)C[C@@H](CO)O1	HT1080 IDH1KD tx 21µM, TDP1 cell noCPT 21µM, TDP1 cell CPT 29µM, HT1080-NT tox 6.5µM (no result: uPA generation)
COc1cccc2c1cc1c(=O)n(CC(=O)N3CCN(c4ccc(Cl)cc4)CC3)nc(C)n12	none (no result: uPA generation, HT1080 IDH1KD tx, IL-1B inflam inh, HT1080-NT tox)
O=C(Nc1cccc([N+](=O)[O-])c1)c1ccncc1	none
O=C(O)[C@@H]1CSCN1	none (no result: uPA generation, HT1080 IDH1KD tx, IL-1B inflam inh, HT1080-NT tox)
COc1ccc(-c2csc(NC(=O)c3c(C)noc3C)n2)cc1OC	TDP1 cell noCPT 15µM, IL-1B inflam inh inconclusive, TDP1 cell CPT 21µM (no result: uPA generation)
CC1=CC2=NC(=O)CC(C)(C(=O)N(CC(=O)NC3CCCC3)c3cc(C)cc(C)c3)N2C=C1 (configuration not stated)	TDP1 cell noCPT 21µM, TDP1 cell CPT 13µM

Compound activity: PubChem BioAssay, National Center for Advancing Translational Sciences (NCATS)
